From PubChem
Hits are enriched below; roughly 2.6% of the tested compounds scored in any of these assays.
TRPV1 PAM: human TRPV1 potentiation; Q8NER1; TRPV1-expressing cells, Fluo-8 calcium influx, capsaicin EC20 potentiation; potentiation, % at 8.33 µM; hit rate 0.02% among 320,000; AID 540277; in the data active = potentiation above about 80%; inconclusive = between about 30% and that limit; note: 0% is about no effect
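Fluo-8 calcium influx in TRPV1-expressing cells, kinetic read (ex 480/em 520 nm). Compound added and read 3 min for agonist activity, followed by capsaicin at EC20 final and 2 min further read for enhancement.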
KCNH2 3.1 inh: inhibitors of human KCNH2 3.1 potassium channel isoform; U2OS KCNH2 3.1, thallium flux FluxOr; stronger effect = lower value; activity change, % (tested at about 1.8 µM); hit rate 0.95% among 340,000; AID 720553;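 active = maximum activity change below -70%; inconclusive = maximum activity change from -70% to -50%; inactive = maximum activity change above -50%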;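 note: thallium influx rate constant from kinetic fluorescence after stimulation buffer; % is set by controls: 0 for no effect and ±100 for the full control effect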
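Thallium flux read-out: FluxOr dye with Red40 quencher in HBSS/HEPES, 45 min at RT. Rate constants from kinetic reads were normalized to positive and negative DMSO controls. Cells: U2OS virally expressing the 3.1 isoform.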
p53 reactivation: mutant p53 re-activation in reporter cells | H1299 p53-A138V BP100-luciferase reporter, luminescence, 24 h | Potency, µM (series often up to 92.2 µM), inactives show at the highest dose activity change, positive = activation, usual class: activators | hit rate 0.063% among 320,000; active = well fitted activation curve with a large enough effect; inconclusive = small, poorly fitted or top-dose-only effect; inactive = no such curve, though single readings can be large or run the other way; note: potency is the fitted concentration of half-maximal effect; % of control where 0% means no effect; nearly all actives have a fitted effect of over 45% in size
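p53-null H1299 cells stably carrying temperature-sensitive p53-A138V and a BP100-luciferase reporter were pinned with compounds (4-point, 1:5 series) and held 24 hrs at 37 deg C. Luminescence was read 10 min after detection reagent.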
TRPV1 agonist: agonists of human vanilloid receptor 1 (TRPV1). hit rate 0.19% among 320,000. activation, % at 8.33 µM. TRPV1-expressing cells, Fluo-8 calcium influx, agonist mode; in the data active = activation above about 80%; inconclusive = between about 30% and that limit; note: 0% is about no effect
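TRPV1-expressing cells were cultured overnight at 35.5C and loaded with Fluo-8 calcium dye for 40 to 90 min at room temperature. After a 10 s baseline, compound was added and calcium influx was read kinetically for 3 min (ex 480/em 520 nm).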
ClpP mod: qHTS Assay for Activators of ClpP | AID 651965, 2013 | ATP-dependent Clp protease proteolytic subunit (Bacillus subtilis (strain 168)), P80244 | hit rate 1.9% among 340,000 | Potency, µM (titrated, usually from 57.5 µM), inactives show at the highest dose activity change, negative = active | purified B. subtilis ClpP, FRET peptide cleavage, 20 min; active = well fitted falling curve with a large enough effect; inconclusive = small, poorly fitted or top-dose-only effect; inactive = no such curve, though single readings can be large or run the other way; note: potency is the fitted concentration of half-maximal effect; the source files actives as falling curves though it sought activators and does not explain the sign; nearly all actives have a fitted effect of over 65% in size
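ClpP 10 microg/mL final, pH 8 Tris/KCl buffer with BSA, glycerol, Tween-20; compound pinned in; FRET-FV substrate; RT 20 min; Ex320/Em430; ΔFRET vs ADEP 5.8 microM, DMSO, no enzyme.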
hERG WT inh: blocks the wildtype human KCNH2 potassium channel. Q12809. U2OS, BacMam KCNH2, thallium flux FluxOr; stronger effect = lower value. activity change, % at 1.84 µM. hit rate 0.37% among 340,000. AID 720551;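 active = maximum activity change below -70%; inconclusive = maximum activity change between -70% and -50%; inactive = maximum activity change above -50%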; note: % is set by controls: 0 for no effect and ±100 for the full control effect
Target sequence (Q12809 whole entry, looked up): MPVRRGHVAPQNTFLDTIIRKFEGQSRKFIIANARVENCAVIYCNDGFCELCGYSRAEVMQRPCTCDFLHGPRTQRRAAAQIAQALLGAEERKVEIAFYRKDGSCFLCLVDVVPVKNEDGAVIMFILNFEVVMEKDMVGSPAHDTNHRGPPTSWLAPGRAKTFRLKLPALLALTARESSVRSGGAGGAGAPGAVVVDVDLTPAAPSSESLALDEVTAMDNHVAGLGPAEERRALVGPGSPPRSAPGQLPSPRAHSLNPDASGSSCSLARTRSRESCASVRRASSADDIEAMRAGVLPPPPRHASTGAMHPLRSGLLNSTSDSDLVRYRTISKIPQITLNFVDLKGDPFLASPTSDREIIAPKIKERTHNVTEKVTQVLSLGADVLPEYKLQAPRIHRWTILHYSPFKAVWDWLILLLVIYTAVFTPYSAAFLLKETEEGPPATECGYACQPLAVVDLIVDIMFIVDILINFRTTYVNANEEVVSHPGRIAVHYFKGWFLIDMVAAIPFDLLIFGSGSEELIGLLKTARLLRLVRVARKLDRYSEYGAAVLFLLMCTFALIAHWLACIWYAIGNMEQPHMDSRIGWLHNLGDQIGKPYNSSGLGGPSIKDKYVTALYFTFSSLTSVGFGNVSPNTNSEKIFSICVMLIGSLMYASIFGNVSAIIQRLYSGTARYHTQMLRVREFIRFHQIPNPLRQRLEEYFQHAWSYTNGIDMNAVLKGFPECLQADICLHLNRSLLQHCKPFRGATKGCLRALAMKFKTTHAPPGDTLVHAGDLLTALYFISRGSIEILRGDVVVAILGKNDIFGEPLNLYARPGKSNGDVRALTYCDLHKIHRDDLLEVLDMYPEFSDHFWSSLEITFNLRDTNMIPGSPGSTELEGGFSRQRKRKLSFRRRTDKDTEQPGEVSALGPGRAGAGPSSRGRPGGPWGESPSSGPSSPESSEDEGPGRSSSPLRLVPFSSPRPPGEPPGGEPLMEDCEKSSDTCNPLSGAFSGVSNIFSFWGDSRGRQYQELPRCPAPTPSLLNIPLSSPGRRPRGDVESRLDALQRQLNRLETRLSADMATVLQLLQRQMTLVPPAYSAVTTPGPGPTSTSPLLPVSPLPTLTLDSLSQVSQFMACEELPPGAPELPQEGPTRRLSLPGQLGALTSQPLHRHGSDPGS
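U2OS cells were transduced with wild-type KCNH2 virus (2.03 x 10^8 / mL) for 4 h at room temperature, then cultured overnight at 37 C. Thallium flux was read with FluxOr dye. Rate constants were normalized to DMSO controls.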
Starred values were filed as active, the others as inactive; ? = inconclusive; nt = no result given; [ ] = remark or other dose.

SMILES	TRPV1 PAM	KCNH2 3.1 inh	p53 reactivation	TRPV1 agonist	ClpP mod	hERG WT inh
COC(=O)c1sccc1NC(=O)c1ccc(OC)cc1OC	-6.9	-176.1*	-3.4%	-0.5	-5.7%	-246.1*
CCOc1ccc(CNC(=O)c2ccc(CS(=O)Cc3ccc(Cl)cc3)o2)cc1 (stereo not drawn)	nt	nt	nt	nt	0.5%	nt
O=C(NCc1ccc(Cl)cc1)c1ccc(OCC2CCCO2)cc1 (stereo not drawn)	-16.6	0.4	-1.5%	18.0	-0.6%	1.0
CC(C)NC(=O)C1(C)CN(S(C)(=O)=O)CC(=O)N1CCCN1CCOCC1 (stereo not drawn)	nt	nt	nt	nt	-3.9%	nt
COC(=O)c1cc(OC)c(OC)cc1NC(=O)CCC1CCCC1	-20.1	-4.8	2.6%	-1.6	31.6µM*	19.7
CCCOC(=O)CSc1ncnc2sc3c(c12)CCC(C)C3 (stereo not drawn)	nt	nt	nt	nt	-5.8%	nt
CCN(C(=O)COC(=O)c1cncc(Br)c1)C1CCS(=O)(=O)C1 (stereo not drawn)	80.3*	-10.3	0.6%	6.1	-0.7%	-0.6
Cc1nc2c(c(=O)c3ccccc3n2C)c(=O)n1-c1ccc(F)cc1	-4.3	-4.3	1.5%	-4.0	-0.9%	-9.9
Cc1ccc(-c2cc3cccc[n+]3cc2-c2ccc(C)cc2)cc1	10.0	-20.4	-18.1%	5.7	2.82µM*	-12.2
COC(=O)c1ccc(C2=NOC(C)(c3sc(-c4ccc(Cl)cc4)nc3C)C2)cc1 (stereo not drawn)	?	0.2	6.4%	4.4	25.1µM*	-1.3
CCS(=O)(=O)Nc1c(C(=O)O)[nH]c2ccccc12	4.6	6.2	10.8%	0.7	22.4µM*	0.7
COc1ccc(Oc2coc3c(CN(C)C)c(O)ccc3c2=O)cc1	-29.6	3.6	-5.8%	-7.5	28.2µM*	-23.5
O=C(CSc1nnc(CCCN2C(=O)c3cccc4cccc(c34)C2=O)n1-c1ccccc1)NCCCO	7.5	5.0	-12.9%	-4.4	?	-2.1
COc1ccc(C)cc1NC(C)C(=O)NC(=O)NC1CCCCC1 (stereo not drawn)	-13.8	-97.3*	-3.0%	17.2	-1.0%	-3.0
O=C(Nc1ccccc1Oc1cccnc1)C1CCCN(C/C=C/c2ccc(F)cc2)C1 (stereo not drawn)	-4.2	-92.8*	29.9%	3.8	0.4%	-98.1*
Cn1c(CCN2CCCCC2)nc2cc(NC(=O)COc3ccccc3)ccc21	-0.2	-85.5*	9.3%	0.7	-10.2%	23.0
CCCCn1nnc(NC(=O)c2ccc(-c3cccc(Cl)c3)o2)n1	0.9	-36.0	12.2%	0.4	31.6µM*	-28.6
Cc1cccc(NC(=O)c2c(NC(=O)c3ccccc3)sc3c2CCCC3)c1	0.3	nt	nt	4.1	-3.5%	nt
CN1CCN(c2ccc(C(=O)c3ccc(Br)cc3)cc2[N+](=O)[O-])CC1	6.2	-81.3*	6.3%	2.2	nt	-20.1
CN(C)Cc1c(C(=O)N/N=C/c2ccc(OCc3c(F)cccc3Cl)cc2)nnn1-c1nonc1N	10.7	-85.7*	20.5%	3.1	nt	-29.1
CCc1ccc2c(CN3CCN(Cc4ccccc4)CC3)cc(=O)oc2c1	2.0	-119.8*	-3.0%	1.4	nt	-141.5*
CSc1nnc(-c2sc3cc(C(F)(F)F)cnc3c2-c2ccccn2)n1C	3.4	12.8	-5.3%	-4.3	28.2µM*	10.3
CCCc1ccc(-c2cc(C(=O)NCCc3ccc(S(N)(=O)=O)cc3)c3ccccc3n2)cc1	4.8	-29.3	1.2%	-3.3	31.6µM*	-7.3
COc1ccc(CNC(=O)[C@@H](NC(=O)C2CCN(S(=O)(=O)c3ccc(C)cc3)CC2)C(C)C)cc1OC	9.4	-74.5*	-2.1%	-1.1	2.4%	-12.3
N#CC1=C(N)NC(SCc2ccc(Br)cc2)=C(C#N)C12CCCCC2	3.3	-11.6	6.1%	0.6	-2.8%	-0.4
SMILES	TRPV1 PAM	KCNH2 3.1 inh	p53 reactivation	TRPV1 agonist	ClpP mod	hERG WT inh
Cc1ccccc1-c1cccc([C@@H]2C[C@H]3[C@H](CON3C)CN2Cc2ccccc2)c1	nt	?	nt	nt	0.4%	-1.8
O=C1c2ccccc2NC(c2cc(Br)c3c(c2)OCO3)N1Cc1ccco1 (stereo not drawn)	nt	nt	nt	nt	4.7%	nt
O=C(NN=C1CCCC1)c1ccn[nH]1	-4.3	-200.1*	?	5.0	-3.3%	-135.7*
CCOC(=O)CCNC(=O)N1CCC(CCC(=O)NCc2ccc(F)cc2)CC1	-20.5	3.0	nt	13.2	0.6%	2.1
COc1ccccc1N1CCN(c2nc(C)nc3c2oc2ccccc23)CC1	0.4	3.3	19.0%	3.8	31.6µM*	3.4
Cn1nc(C(C)(C)C)cc1C(=O)N1CCCC(c2cc(C(=O)NCc3ccccc3)no2)C1 (stereo not drawn)	nt	nt	nt	nt	1.5%	nt
COc1cccc(CNC(=O)C2CCCN(c3nc4ccccc4n4cccc34)C2)c1 (stereo not drawn)	nt	nt	nt	nt	-11.3%	nt
CCOC(=O)c1noc2nc(C)n(Cc3ccc([N+](=O)[O-])cc3)c(=O)c12	nt	nt	nt	nt	1.9%	nt
COc1ccc2c(COC(=O)c3n[nH]c4ccccc34)cc(=O)oc2c1	2.4	2.0	?	-4.7	28.2µM*	-1.0
COc1ccc(C(=O)CC(=O)C(=O)Nc2cccc(F)c2)cc1	10.0	-34.0	1.2%	3.8	nt	-4.9
CN(C)CCNC(=O)/C(=C/c1ccc(-c2ccc(Cl)cc2Cl)o1)NC(=O)c1ccccc1	13.5	?	-12.3%	13.9	-7.1%	-0.7
COCCNc1nc(SCC(=O)N2CCN(c3ccccc3OC)CC2)nc2ccccc12	8.5	-120.2*	-5.8%	5.4	-0.1%	2.1
COc1ccc(-c2noc(CCCC(=O)NCc3ccco3)n2)cc1OC	-1.2	-19.0	2.0%	0.1	28.2µM*	4.0
CCCN(c1ccc(OCC)cc1)c1ncnc2nc[nH]c12	4.2	-90.3*	-4.7%	-2.8	2.2%	-8.3
Cc1ccc2nc(-c3ccc(NS(C)(=O)=O)cc3)cc(-c3ccccc3)c2c1	5.4	-7.2	-10.1%	-2.5	?	3.6
CCN1CCN(Cc2ccc(NC(=O)c3cc(NC(=O)C(=O)c4c[nH]c5ccccc45)cc(OC)c3)cc2C(F)(F)F)CC1	?	-9.0	-16.5%	-0.1	-9.5%	18.2
CCCC1C2CN(C(C)C)CC=C2C(C#N)=C(N)C1(C#N)C#N (stereo not drawn)	-4.9	3.3	-3.6%	7.2	28.2µM*	3.7
CCN(CC)CCCN(C(=O)c1ccco1)c1nc(-c2ccc(C)cc2)cs1	6.3	-94.5*	-1.7%	-0.1	-0.2%	-47.3
O=S(=O)(c1ccc(Cl)cc1)N1CCN(c2nc(Nc3cc(Cl)ccc3O)nc3ccccc23)CC1	nt	nt	nt	nt	-1.7%[31.2 µM]	nt
Cc1csc(=O)n1CCC(=O)OCc1nnc(-c2ccccc2Cl)o1	nt	2.6	8.7%	nt	-2.0%	-85.5*
